These results are taken from PubChem BioAssay (NCI).

What all share (experiment): NCI-60 one-dose screen, 48 h (100 = growth as untreated, 0 = no growth, -100 = all killed)
Details in all cases: 10 µM unless noted

Assay [1] has as its system HCT-15 colon.
The test system of assay [2] is HT29 colon.
Assay [3] concerns SNB-75 CNS.
Assay [4] concerns SNB-19 CNS.
Assay [5] deals with U251 CNS.
Assay [6] concerns PC-3 prostate.
For assay [7], the system named is SK-MEL-5 melanoma.
The test system of assay [8] is UACC-62 melanoma.
Assay [9] deals with LOX IMVI melanoma.
For assay [10], the system named is SK-MEL-28 melanoma.

Each structure is given as a SMILES string. About 83,000 compounds went through this panel and 20% of them were active in at least one assay; those are over-represented in the sample as a whole.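 Assay: single dose, 48 h. Readout: percent growth (0 = no net growth; negative = cell death). Active: <10.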 Values without a mark were called inactive. The source made the active and inactive calls.

Take `COc1ccc(NC(=O)CSc2nc3ccccc3c(=O)n2Cc2cc(OC)c(OC)c(OC)c2)cc1`: the growth in assay [1] was 89.5%; in assay [2], 110%; in assay [3], 66.3%; in assay [4] it was 95.8%; in [5], 97.7%; in assay [6] it was 85.1%. In addition, the growth in assay [7] is 87.5%; in [8] it was 74.2%; in assay [9] it was 94.5%; in assay [10], 94%.
Turning to `CN1C(=O)[C@H]2c3c1cccc3[C@@]13NC(=O)O[C@H]1[C@H](CCC3(C)C)C2(C)C`, the growth in assay [1] is 93.6%; in assay [2] it was 100%; in assay [3] it was 81.1%; in assay [4] it was 90.7%; in assay [5], 103%; in assay [6], 84.6%. For the same compound, the growth in [7] is 98.1%; in [8] it was 85.4%; in [9], 100%; in [10], 109%.
As for `COC(=O)CCCCN=Cc1c(O)c(O)c(C(C)C)c2cc(C)c(-c3c(C)cc4c(C(C)C)c(O)c(O)c(C=NCCCCC(=O)OC)c4c3O)c(O)c12`, the growth in assay [1] is 11.1%; in [2], 4.56% (active); in assay [3], 42.6%; in assay [4], 17.6%; in assay [5], 11.1%; in [6], 12.1%. Also, the growth is 28.6% in assay [7], 33.5% in assay [8], 17.4% in [9] and 31.1% in assay [10].
In the case of `COc1cccc2cc(-c3cc4ccccc4[nH]3)c(=NC(=O)c3ccc(Cl)cc3)oc12`, the growth in [1] was 43.3%; in assay [2], 64.4%; in [3], 5.92% (active); in assay [4], 53.5%; in assay [5], 43.9%; in assay [6], 38.5%. Besides, the growth was 81.7% in [7], 73.8% in [8], 75.5% in assay [9] and 82.2% in assay [10].
Consider `O=C(CN1CCN(c2cc3c(cc2F)c(=O)c(C(=O)O)cn3C2CC2)CC1)Nc1ccc(C(=O)/C=C/c2ccc(Cl)cc2)cc1`, for which the growth in [1] was 111%; in assay [2] it was 106%; in assay [3] it was 84.8%; in assay [4] it was 92.9%; in assay [5], 99%; in [6], 91.7%. The growth in assay [7] is 96.8%; in [8] it was 93.1%; in assay [9], 78.9%; in assay [10], 96.5%.
With `COc1cc(C2CC(c3c(C)[n+]([O-])c4ccccc4[n+]3[O-])=NN2)cc(OC)c1OC` (stereo not given), the growth is 97.3% in assay [1]; 120% in [2]; 99.4% in assay [3]; 101% in assay [4]; 99.6% in assay [5]; 102% in [6]. Also, the growth in [7] was 96%; in assay [8], 105%; in assay [9] it was 98%; in [10] it was 116%.
As for `O=C(N/N=C/c1c(Cl)cccc1Cl)c1ccccc1Nc1ccnc(C(F)(F)F)c1`, the growth in [1] was 64.8%; in assay [2], 90.9%; in assay [3], 62.8%; in assay [4] it was 68.3%; in assay [5] it was 67.7%; in assay [6], 51%. Besides, the growth is 41.2% in assay [7], 55.6% in assay [8], 62.3% in [9] and 84.2% in assay [10].
On to `COc1ccc(NC(=O)c2cc3ccccc3nc2Nc2cc(OC)c(OC)c(OC)c2)cc1`, for which the growth was 36.3% in [1]; 64.3% in assay [2]; 69.4% in [3]; 78.9% in assay [4]; 54.2% in [5]; 57.6% in assay [6]. Also, the growth in assay [7] is 44.3%; in assay [8], 64.4%; in assay [9], 52.8%; in assay [10], 73.2%.
`CC[C@H](C)[C@H]1NC(=O)[C@@H](N[C@](C)(O)[C@@H](N)CC(C)C)[C@@H](C)OC(=O)[C@H](Cc2ccc(OC)cc2)N(C)C(=O)[C@@H]2CCCN2C(=O)[C@H](CC(C)C)NC(=O)[C@@H](C)C(=O)[C@H](C(C)C)OC(=O)C[C@@H]1O`: the growth in assay [1] is 0.591% (active); in assay [2], -24.6% (active); in assay [3] it was -11.1% (active); in assay [4] it was -12.5% (active); in [5], -11.8% (active); in assay [6], 2.33% (active). The growth in [7] is -56.9% (active); in [8] it was -42.9% (active); in [9], -55.9% (active); in [10], -13.6% (active).
Turning to `CCCCCCCCCCCCCCCCC(Br)C(=O)O` (stereo not given), the growth in assay [1] was 83%; in assay [2], 108%; in [3], 86.5%; in assay [4] it was 105%; in assay [5], 102%; in [6], 103%. Further, the growth is 103% in [7], 105% in assay [8], 106% in assay [9] and 100% in [10].
Turning to `Cc1ccc(Cn2c(-c3nonc3N)nc3ccccc32)cc1`, the growth in assay [1] was 50.5%; in [2], 46.3%; in assay [3] it was 57.4%; in [4] it was 91%; in assay [5], 77.5%; in assay [6], 72.2%. In addition, the growth was 76.2% in assay [7], 77.7% in assay [8], 71.7% in assay [9] and 90% in [10].
Turning to `CC[C@H](C)[C@@H]1NC(=O)[C@H]([C@@H](C)O)NC(=O)C(Cc2ccccc2)NC(=O)[C@@H]2CCCN2C(=O)C(C(C)C)NC(=O)C(Cc2ccccc2)NC(=O)CNC(=O)[C@@H]2CCCN2C1=O` (stereo not given in full), the growth in assay [1] is 77.2%; in assay [2] it was 76.2%; in assay [3], 54.3%; in assay [4], 73.6%; in assay [5], 67%; in [6] it was -0.594% (active). Moreover, the growth in assay [7] is 64.8%; in assay [8], 65.6%; in [9], 88.7%; in assay [10] it was 76.4%.
On to `CCOC(=O)[C@H](CSSc1ncnc2cc[nH]c12)NC(=O)[C@@H](C)c1ccc2cc(OC)ccc2c1`, for which the growth in assay [1] is 19.6%; in assay [2] it was 15.7%; in assay [3], 50.1%; in assay [4] it was 91.8%; in assay [5] it was 35.6%; in assay [6], 36.3%. Further, the growth in assay [7] is 45%; in assay [8], 7.27% (active); in assay [9], 10.3%; in [10] it was 69.2%.
Consider `COc1ccc2c(c1)C(C)Cc1c(N(C)C)ncnc1N2C` (stereo not given), for which the growth in [1] is 23.7%; in assay [2], 11.6%; in assay [3], 14.3%; in [4] it was 40.5%; in [5] it was 28%; in [6], 26.4%. Moreover, the growth in assay [7] was 19.4%; in assay [8], 27.6%; in assay [9], 42.4%; in assay [10], 59.3%.
For `CCN1C(=S)N(CC)C2Nn3c(s/c(=C4\C(=O)N(C)c5ccccc54)c3=O)=NC21` (stereo not given), the growth in [1] is 35.5%; in assay [2], 14.9%; in assay [3], -1.67% (active); in assay [4], 70.6%; in assay [5], 51.4%; in assay [6], 38.6%. For the same compound, the growth in [7] was 19.6%; in [8] it was 48.4%; in [9], 49.2%; in assay [10], 59.6%.
Turning to `CCC1CCc2nc3sc(C(=O)Nc4cccc(C)c4)c(N)c3cc2C1` (stereo not given), the growth is 43.7% in [1]; 47.6% in assay [2]; 71.2% in assay [3]; 86% in [4]; 66.6% in assay [5]; 66.7% in [6]. Moreover, the growth in assay [7] is 54.5%; in assay [8] it was 49.2%; in assay [9], 72.7%; in assay [10] it was 69.7%.
In the case of `C=CC(=O)N[C@H](/C=C/C(=O)OCC)Cc1ccc(-c2cc(Cl)cc(Cl)c2)cc1`, the growth in assay [1] was 79.2%; in assay [2] it was 86.9%; in [3], 82.5%; in assay [4], 91.1%; in assay [5] it was 79%; in [6] it was 60.7%. Moreover, the growth in assay [7] is 72.8%; in [8] it was 60.9%; in [9] it was 86.7%; in [10], 113%.
For `Nc1c(C(=O)Nc2cccc([N+](=O)[O-])c2)sc2nc3c(cc12)C(O)CCC3` (stereo not given), the growth in assay [1] is 39.9%; in assay [2], 17.4%; in assay [3] it was 16.9%; in assay [4], 79.9%; in assay [5], 51.4%; in [6], 57.2%. In addition, the growth was 35.1% in [7], 47.3% in assay [8], 62.8% in assay [9] and 54.9% in [10].
Take `CC(C)C[C@H](NC(=O)[C@H](Cc1ccccc1)n1ccc(N2CCCCC2)cc1=O)B(O)O`: the growth was 28.3% in [1]; 0.204% (active) in [2]; 4.25% (active) in assay [3]; 29.2% in assay [4]; 18.1% in assay [5]; 27.7% in assay [6]. Further, the growth in [7] was -25.2% (active); in assay [8] it was -12.5% (active); in assay [9] it was -72.1% (active); in assay [10], 28.6%.
For the compound `Cc1cc(C)c2c(=O)[nH]c(SCC(=O)Nc3cccc(S(=O)(=O)N(C)C)c3)nc2n1`, the growth in assay [1] is 119%; in [2], 104%; in assay [3], 90.7%; in assay [4], 95.9%; in [5], 108%; in assay [6], 95.4%. Moreover, the growth in assay [7] is 113%; in assay [8], 98.3%; in [9] it was 101%; in assay [10], 126%.
On to `O=[N+]([O-])c1ccc(S(=O)(=O)N2CCN(c3ccnc4cc(Cl)ccc34)CC2)c([N+](=O)[O-])c1`, for which the growth in [1] is 66.6%; in assay [2], 93.5%; in assay [3], 73.8%; in assay [4] it was 98.2%; in assay [5], 93.9%; in assay [6], 95.1%. In addition, the growth is 98.8% in assay [7], 81.8% in [8], 32% in assay [9] and 108% in [10].
With `C=C1C(=O)O[C@H]2[C@H]1CC/C(COC(=O)NCc1ccc(OC)cc1)=C\CC[C@@]1(C)O[C@@H]21`, the growth in assay [1] is 12.9%; in [2], -4.4% (active); in assay [3], 96.4%; in assay [4] it was 61.7%; in assay [5], 67.4%; in [6], 52.9%. The growth in assay [7] is 87%; in assay [8], 27.5%; in assay [9], 13.9%; in assay [10], 51.2%.
Consider `O=C(Nc1ccc(OCc2nnc(-c3ccc(Cl)cc3)o2)c(F)c1)Nc1ccc(Cl)c(Cl)c1`, for which the growth in assay [1] was 48.4%; in [2] it was 32.8%; in assay [3], 6.81% (active); in assay [4] it was 71.8%; in assay [5], 46.8%; in assay [6], 44.4%. The growth is 75.6% in assay [7], 60.9% in assay [8], 24.5% in assay [9] and 61.5% in [10].
